Source: PubChem BioAssay (Broad Institute)
Compounds with a hit are over-represented: about 6.7% of the library has one in this group of screens.
T cruzi growth-1 – T. cruzi proliferation inhibition. T. cruzi beta-gal in NIH3T3, GalScreen luminescence, 90 h. inhibition, % at 8.34 µM. 77,000 tested, 5.9% active;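 active = mean inhibition above about 93%, with at least 55% of replicates each passing it, limit read from the data, passing the limit was not always enough; inconclusive = only one of those two conditions holds; inactive = neither condition holds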
C diff HTS – blocks growth of Clostridium difficile | Clostridium difficile clinical isolate growth, OD600, 24 h; hits give low values | AID 1259249 | growth activity, negative = inhibition, % at 16 µg/mL (by protocol) | 86,000 tested, 0.25% active;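 active = mean growth activity at or below -80% and every replicate also at or below -80%; inconclusive = mean at or below -80% but some replicate above -80%; inactive = mean growth activity above -80%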;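 note: 0% = DMSO wells and -100% = levofloxacin 16 µg/mL wells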
Pf Dd2 growth – P. falciparum Dd2 growth inhibition | SYBR Green, 72 h; hits give low values | AID 1159554 | 94,000 tested, 2.3% active | activity change, % at 10 µM; in the data active = activity change below about -80%; inconclusive = no clear call, values can overlap the other calls
T cruzi growth-2 – blocks T. cruzi growth in NIH3T3 host cells. 5,600 tested, 72% active. inhibition, % at 8.35 µM. T. cruzi beta-gal in NIH3T3, GalScreen luminescence, 90 h. AID 651739. shares compounds with T cruzi growth-1;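 active = mean replicate inhibition above about 95% and at least 55% of replicates individually reaching it, limit read from the data; inconclusive = only one of the two criteria is met; inactive = neither criterion is met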
T cruzi growth-3 – inhibitors of T. cruzi proliferation | 5,600 tested, 21% active | T. cruzi beta-gal in NIH3T3, GalScreen luminescence, 90 h | inhibition, % at 2.09 µM | AID 651740 | shares compounds with T cruzi growth-1;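 active = mean inhibition above about 95%, with at least 55% of replicates also reaching it, limit read from the data; inconclusive = meets just one of the two conditions; inactive = meets neither condition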;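 note: plate controls were neutral control median for no effect and positive control median for full effect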
3T3 cytotox – cytotoxicity in mouse NIH/3T3 fibroblasts | shares compounds with T cruzi growth-1 | 5,600 tested, 14% active | cytotoxicity (signal decrease), % at 8.35 µM | NIH/3T3 viability, CellTiter-Glo ATP luminescence, 90 h;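 active = mean signal decrease across replicates above about 35% based on untreated-well scatter, with enough replicates individually passing, limit read from the data; inconclusive = no rule stated though some were filed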;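 note: 0% = median of neutral control wells and 100% = median of positive control wells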
NIH3T3 tox 2 – NIH/3T3 (mouse) viability loss. shares compounds with T cruzi growth-1. NIH/3T3 viability, CellTiter-Glo ATP luminescence, 90 h. inhibition, % at 24.9 µM. 5,600 tested, 56% active;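 active = mean loss of cell viability signal at or above a set limit, and enough replicates individually reaching it; inconclusive = meets only the mean limit or only the replicate share; inactive = meets neither condition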;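 note: 0% = median of neutral control wells and 100% = median of positive control wells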
Starred values were filed as active, the others as inactive; ? = inconclusive; · = no result given.

SMILES	T cruzi growth-1	C diff HTS	Pf Dd2 growth	T cruzi growth-2	T cruzi growth-3	3T3 cytotox	NIH3T3 tox 2
Cc1ccc(S(=O)(=O)Nc2ccc3c(c2)C(=O)N([C@@H](C)CO)C[C@H](C)[C@@H](CN(C)S(=O)(=O)c2ccc(C)cc2)OCCCC[C@@H](C)O3)cc1	101.9*	·	-43.6	105.3*	73.0	7.1	5.2
C[C@H](CO)N1C[C@H](C)[C@H](CN(C)Cc2ccccn2)Oc2cc(-c3ccncc3)ccc2S1(=O)=O	105.9*	0.8	-14.2	89.2	84.4	10.1	27.6
C[C@H](CO)N1C[C@H](C)[C@H](CN(C)S(=O)(=O)c2ccc(F)cc2)Oc2cc(C#Cc3ccncc3)ccc2S1(=O)=O	114.3*	9.3	-84.5*	92.2	45.5	?	64.8*
Cc1noc(C)c1S(=O)(=O)N(C)C[C@H]1OCCCC[C@@H](C)Oc2ccc(NC(=O)Nc3ccccc3)cc2C(=O)N([C@@H](C)CO)C[C@@H]1C	·	-7.5	-79.2	·	·	·	·
Cc1noc(C)c1S(=O)(=O)N(C)C[C@@H]1OCCCC[C@H](C)Oc2ccc(NC(=O)Nc3cccc4ccccc34)cc2C(=O)N([C@H](C)CO)C[C@@H]1C	108.7*	-3.0	-20.1	98.1*	-36.7	73.9*	77.3*
COCC(=O)N1CC2(C1)CN(C(=O)Nc1ccccc1F)[C@@H](CO)c1c2c2ccc(OC)cc2n1C	·	-4.4	-35.1	·	·	·	·
COc1cccc(C#Cc2ccc([C@H]3[C@H]4CN(C(C)=O)CC(=O)N4[C@H]3CO)cc2)c1	·	-2.7	12.1	·	·	·	·
CCCNC(=O)C[C@H]1CC[C@@H]2[C@H](COc3ccc(NC(=O)CCC)cc3C(=O)N2C)O1	0.4	-2.5	7.8	·	·	·	·
C[C@H](CO)N1C[C@H](C)[C@H](CN(C)C(=O)c2ccccc2)Oc2cc(C3=CCCCC3)ccc2S1(=O)=O	102.8*	4.4	-37.4	101.4*	69.0	29.6	64.1*
CC(=O)NC[C@@H]1[C@@H](c2ccc(C3=CCCCC3)cc2)[C@@H](CO)N1C(=O)NC(C)C	56.8	-9.6	3.4	·	·	·	·
N#C[C@H]1[C@H](c2ccc(C#CC3CC3)cc2)[C@H](CO)N1C(=O)Cc1ccccn1	105.4*	-2.3	-42.9	104.4*	74.3	-3.4	3.4
CC(=O)N1CCCCN2[C@H](CO)[C@@H](c3ccc(C#Cc4ccccc4F)cc3)[C@H]2C1	102.8*	-5.6	-24.4	74.7	44.0	45.9*	104.3*
C[C@H](CO)N1C[C@H](C)[C@@H](CN(C)Cc2ccc(-c3ccccc3)cc2)Oc2ccc(NS(C)(=O)=O)cc2CC1=O	117.8*	44.8	-10.9	112.1*	?	26.2	105.4*
COc1ccc(-c2ccc3c(c2)[C@H]2[C@H](CCN2C(=O)C2CC2)[C@@H](CO)N3C)cc1	81.7	14.1	-6.5	·	·	·	·
N#Cc1cccc(-c2ccc(C3[C@@H]4CN(C(=O)Nc5ccccc5)C[C@H]3N4)cc2)c1 (stereo partly drawn)	·	38.5	-30.7	·	·	·	·
O=C(c1ccncc1)N1CC2(C1)[C@@H](c1ccccc1)[C@@H](CO)N2C(=O)CC1CC1	·	-3.4	19.2	·	·	·	·
C[C@@H]1CN([C@@H](C)CO)C(=O)c2cc(-c3cccnc3)cnc2O[C@H]1CN(C)C(=O)C1CCOCC1	-52.4	-2.6	46.3	·	·	·	·
C[C@H](CO)N1C[C@H](C)[C@H](CN(C)Cc2ccc(-c3ccccc3)cc2)Oc2ccc(NS(C)(=O)=O)cc2CC1=O	-3.5	-30.4	1.0	·	·	·	·
COc1ccc2c3c(n(C)c2c1)[C@H](CO)N(C(=O)Nc1c(C)noc1C)CC31CCN(CC2CC2)CC1	·	-2.9	-39.7	·	·	·	·
C[C@@H](NC(=O)C[C@@H]1C=C[C@H](NC(=O)Cc2ccccn2)[C@@H](CO)O1)c1ccccc1	29.1	-6.8	-11.3	·	·	·	·
Cc1cccc(S(=O)(=O)N2CCCCN3[C@@H](CO)[C@H](c4ccc(C#CC5CC5)cc4)[C@@H]3C2)c1	85.3	34.1	11.9	·	·	·	·
COc1ccccc1NC(=O)N[C@@H]1CC[C@H](CC(=O)N[C@H](C)c2ccccc2)O[C@H]1CO	-9.0	·	19.4	·	·	·	·
CC=Cc1ccc2n(c1=O)C[C@H]1[C@H](CO)[C@@H](C(=O)NCCC)[C@@H]2N1CC1CC1 (mixture of isomers)	101.5*	-0.8	2.4	56.2	4.7	-8.0	7.8
